GLP-1R inv ag = inverse agonists of human GLP-1 receptor; HEK293 GLP-1R CRE-luciferase, luminescence, 24 h; GLP-1R form is constitutively active; Potency, µM (top dose mostly 38.3 µM), most hits filed as inhibitors; 410,000 tested, 1.6% active; P43220; note: nearly all actives have a fitted effect of over 55% in size
Target sequence (P43220 whole entry, looked up): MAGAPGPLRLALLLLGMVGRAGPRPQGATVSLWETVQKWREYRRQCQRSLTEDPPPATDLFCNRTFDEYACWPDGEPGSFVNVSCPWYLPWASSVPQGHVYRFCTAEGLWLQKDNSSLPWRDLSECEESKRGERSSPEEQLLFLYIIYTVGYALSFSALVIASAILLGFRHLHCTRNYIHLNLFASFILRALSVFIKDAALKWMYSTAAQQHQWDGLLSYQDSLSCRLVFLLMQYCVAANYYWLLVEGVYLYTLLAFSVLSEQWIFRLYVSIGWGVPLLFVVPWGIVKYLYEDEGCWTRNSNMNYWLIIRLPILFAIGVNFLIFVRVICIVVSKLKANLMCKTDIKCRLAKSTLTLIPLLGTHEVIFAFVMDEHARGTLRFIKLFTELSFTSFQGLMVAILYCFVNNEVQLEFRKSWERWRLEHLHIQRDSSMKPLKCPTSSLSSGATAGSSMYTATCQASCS
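Assay principle: reduced luminescence from a cAMP-responsive reporter in HEK293 cells co-expressing a constitutively active GLP-1R. Conditions: 24 hr compound incubation, 37 deg C, 5% CO2.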
D3 ag = D3 dopamine receptor (human) agonism; P35462; D3R DiscoveRx beta-arrestin cells, luminescence, 90 min; max activation, %; 410,000 tested, 0.58% active; AID 652048; in the data active = max activation above about 30%
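Agonist-mode cell screen: cells plated at 1500/well and incubated overnight at 37 °C, then exposed to library compounds for 90 min at 37 °C. Detection reagent was added for 30–60 min at room temperature, and luminescence was read.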
D3 antag = antagonists of human D3 dopamine receptor; 360,000 tested, 2.5% active; AID 652054; P35462; D3R cells, DiscoveRx beta-arrestin luminescence, antagonist mode; stronger effect = lower value; max response, negative = inhibition, %; in the data active = max response below about -50%; inconclusive = no clear call, values can overlap the other calls
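Cells expressing the human receptor were seeded at 1500 cells/well, incubated overnight at 37 degrees C in 5% CO2, then exposed to library compounds with dopamine controls for 90 minutes at 37 degrees C before luminescent detection.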
GLP-1R agonist = GLP-1 receptor (human) agonism; P43220; 380,000 tested, 0.007% active; Potency, µM (top dose mostly 45.6 µM), actives largely listed as activators; AID 624172; HEK293 GLP-1R CRE-luciferase, luminescence, 4-6 h; cells express a hypersensitive GLP-1R form
Of the large screens only hits and unclear results are named; the others gave an inactive call. Sampled rows, rich in hits. Any-hit rate of the full collection: about 4.3%. Unless noted, calls come from the whole dose curve; as a rule, active = well fitted curve in the direction sought with a large enough effect; inconclusive = small, poorly fitted or top-dose-only effect, or another doubt; inactive = no such curve, though single readings can be large; an effect the other way counts as inactive or inconclusive.

Cc1ccc2nc(CN3CCN(C(=O)Nc4ccc(C)c(F)c4)CC3)oc2c1	GLP-1R inv ag inconclusive (no result: D3 antag, GLP-1R agonist)
Cc1cc(C)cc(Nc2ncnc3c2nc2n3CCCC2)c1	none (no result: D3 antag, GLP-1R agonist)
COCCN(C(=O)CCC(=O)Nc1nccs1)C(C(=O)NC(C)(C)C)c1ccc(C)cc1 (configuration not stated)	D3 ag 38
O=C(/C=C/c1ccco1)NC(=S)NNC(=O)c1ccco1	D3 antag -84
COC(=O)c1cccc(NC(=O)/C=C/c2ccc3c(c2)OCO3)c1	GLP-1R inv ag 3.5µM
COc1ccccc1OCC(=O)NCC1(N(C)C)CCCCC1	none (no result: D3 antag, GLP-1R agonist)
N#C/C(=C/c1ccc(N2CCOCC2)o1)c1nc2ccccc2[nH]1	GLP-1R inv ag inconclusive
CCCCC(c1nnnn1CC1CCCO1)N1CCN(c2ccccc2)CC1 (configuration not stated)	none
COc1ccc(/C=N/NC(=O)c2cc(C(C)(C)C)[nH]n2)cc1COc1ccc(F)cc1F	GLP-1R inv ag 6.31µM
O=C1CCC[C@@H]2C[C@@]3(C[C@@H]4CCN1[C@H]24)Nc1cc([N+](=O)[O-])ccc1NC3=NC1CCCCC1	D3 antag inconclusive
CCOC(=O)N1CCC(NC(=O)c2cc(C)c3c(C)nn(-c4ccccc4)c3n2)CC1	D3 ag 46
C=C(C)CCC(C)N1CCC(n2nccc2NC(=O)CCCc2ccccc2)CC1 (configuration not stated)	GLP-1R inv ag inconclusive, D3 antag -59.7
CC(=O)N1c2ccccc2CC1C(=O)N1CCN(c2cccc(Cl)c2)CC1 (configuration not stated)	none (no result: D3 antag, GLP-1R agonist)
c1ccc2c(NC3CCCC3)nnc(NC3CCCC3)c2c1	GLP-1R inv ag inconclusive, D3 antag -71
Nc1ncnc2c1ncn2[C@@H]1O[C@H](CNCc2ccc(-c3cc(C(F)(F)F)ccc3Cl)o2)[C@@H](O)[C@H]1O	D3 antag -76
COc1ccc(NC(=O)C2CCN(C(=O)c3sc4nc[nH]c(=O)c4c3C)CC2)cc1Cl	none (no result: D3 antag, GLP-1R agonist)
Cc1cccc(OCC(=O)NCC(=O)N/N=C/c2cc(Br)cc(Br)c2O)c1	GLP-1R inv ag inconclusive, D3 antag -81
CCOC(=O)CS(=O)(=O)c1nc(-c2ccc(F)cc2)cc(C(F)(F)F)n1	GLP-1R inv ag inconclusive, D3 antag -64
CCOC(=O)CC(=O)CSc1nc2c(sc(=S)n2-c2ccc(C)c(C)c2)c(=O)[nH]1	GLP-1R inv ag 8.9µM
COc1ccc([C@H]2[C@H](C(=O)C(C)(C)C)N3N=Cc4ccccc4C3[C@]23N=C(c2ccccc2)OC3=O)cc1 (some centres not stated)	none
c1ccc2c(c1)oc1c(-c3ccc4nccn4c3)cccc12	none
OCC1(Cc2ccc(F)cc2)CCCN(CCCC(F)(F)F)C1 (configuration not stated)	GLP-1R inv ag inconclusive
Cc1ccnc(NC(=O)c2ccc(S(=O)(=O)N3CCCCC3)cc2)c1	none
CSCCC(NC(=O)c1cccc([N+](=O)[O-])c1)c1nc2ccccc2[nH]1 (configuration not stated)	D3 antag -53
O=c1[nH]c(Nc2ccccc2)cc2cc(Br)ccc12	none
Cc1ccc(S(=O)(=O)N(CC(O)Cn2c3ccccc3c3ccccc32)c2cccc(C(=O)NCCO)c2)cc1 (configuration not stated)	GLP-1R inv ag 12.6µM (no result: D3 antag)
O=C(CNC(=O)c1ccccc1Cl)OCc1cc(=O)n2ccsc2n1	none (no result: D3 antag, GLP-1R agonist)
O=C(/C=C/c1cccc([N+](=O)[O-])c1)c1cccs1	GLP-1R inv ag inconclusive, D3 antag -58
Cc1ccccc1C(=O)n1nc(-c2cccnc2)nc1NCc1ccc(F)cc1	GLP-1R inv ag inconclusive (no result: D3 antag, GLP-1R agonist)
COc1ccc(OCC(=O)NC2CC(=O)N(c3ccc4c(c3)OCCO4)C2)cc1 (configuration not stated)	none (no result: D3 antag)
Cc1ccccc1CN1CCN(C(=O)c2ccco2)CC1	none
CNc1sc(C(=O)c2ccc(F)cc2)c(N)c1-c1nc2ccccc2s1	D3 antag -76.1
N#Cc1nc(-c2ccc(OCc3ccccc3)cc2)oc1N1CCOCC1	D3 ag 31
COc1ccc(NC(=O)NCCN2CCc3ccccc3C2)cc1	D3 antag -83.1
Cc1ccccc1N(C(=O)Cn1nnc(-c2cccs2)n1)C(C(=O)NCCC(C)C)c1ccco1 (configuration not stated)	GLP-1R inv ag 5.62µM
CCN(Cc1ccccc1)C(=O)CCCOc1ccccc1	none
CCOc1ccc(S(=O)(=O)N2CCOCC2)cc1NC(=O)c1ccccc1F	D3 ag 79.4
COCCn1c(SCC(=O)c2ccc(OC)cc2)nc2cc(C(=O)NC3CCCC3)ccc2c1=O	none (no result: D3 antag, GLP-1R agonist)
CCOC(=O)C(=NCCCN(C)C)NNc1ccc(Br)cc1	GLP-1R inv ag 3.98µM
CCOc1ccccc1C(=O)NCCN1CCC(n2c(=O)[nH]c3ccccc32)CC1	none
Cc1ccc(OCC(=O)Nc2ccc(S(=O)(=O)N(C)C3CCN(C)CC3)cc2)c(C)c1	GLP-1R inv ag 2.2µM
O=C(CN1CCN(Cc2ccccc2)CC1)N/N=C/c1cccnc1	none
Cc1cc(NC(=O)c2ccno2)no1	none
Cc1ccc(-c2csc(NCCc3nc4cc(Cl)c(Cl)cc4n3CCCO)n2)cc1	GLP-1R inv ag inconclusive, D3 ag 70
Cc1ccc(-n2nc(C)c3c(C)cc(=O)n(CC(=O)NC(C)C)c32)cc1	none (no result: D3 antag, GLP-1R agonist)
CCc1ccc(N/C(SC)=C(/C#N)C(N)=O)cc1	none
O=C(c1ccc(Br)o1)N(Cc1ccccc1)c1ccccn1	D3 ag 32.1, GLP-1R agonist inconclusive
O=C(Nc1ccc2c(c1)N(S(=O)(=O)c1cccs1)CCC2)c1c(F)cccc1Cl	GLP-1R inv ag 7.94µM
COc1ccc2c(c1)OC[C@H]1[C@H]2N2C(=O)c3cc(OC)ccc3NC(=O)[C@@]2(C)[C@H]1c1ccccc1	D3 antag -52
CC(=O)Nc1ccc(S(=O)(=O)N2CCC(N3CCN(Cc4ccc(C)cc4)C(=O)C3=O)CC2)cc1	none (no result: D3 antag, GLP-1R agonist)
COc1ccc2c(c1)CC(C(=O)NCCN1CCN(c3cccc(C)c3C)CC1)CO2 (configuration not stated)	D3 ag 47 (no result: D3 antag, GLP-1R agonist)
O=C1CN2C(=Nc3ccc(Br)cc3C2c2ccccc2)CCN1 (configuration not stated)	none
O=C(Nc1cc(C(F)(F)F)ccc1Cl)C(Sc1ccccn1)c1ccccc1 (configuration not stated)	GLP-1R inv ag 8.91µM
